In PubChem BioAssay AID2113 (National Center for Advancing Translational Sciences (NCATS), 2009):
Records with an inconclusive call do not appear. Calls of active or inactive are those of the source. The call rests on the fitted dose curve; in most records, active means well fitted curve in either direction with a large enough effect; inconclusive means small, poorly fitted or top-dose-only effect; inactive means no such curve, though single readings can be large or run the other way.

The compounds below were run against Lysosomal alpha-glucosidase (Homo sapiens) (UniProt P10253) (assay: Confirmation of Inhibitors and Activators of Human alpha-Glucosidase From Spleen Homogenate). Conditions: alpha-glucosidase enzyme activity; series mostly up to 60.5 µM.
Text: NIH Chemical Genomics Center [NCGC]
NIH Molecular Libraries Probe Production centers Network [MLPCN]
Assay Submitter (PI): Wei Zheng
Alpha-glucosidase is responsible for hydrolysis of terminal, non-reducing 1,4-linked alpha-D-glucose residues with release of alpha-D-glucose. It is a lysosomal hydrolase that is required for the degradation of a small percentage (1-3%) of cellular glycogen in human. Deficiency of this enzyme results in glycogen-storage disease type II (GSDII), also referred to as Pompe disease, an autosomal recessive disorder. Structurally normal glycogen is accumulated in lysosomes and cytoplasm in affected patients, primarily in muscle tissues. Excessive glycogen storage within lysosomes may interrupt normal functioning of other organelles and leads to cellular injury. In turn, this leads to enlargement and dysfunction of the entire organ involved (eg, cardiomyopathy and muscle weakness).
It has reported that the improper folding and trafficking of alpha-glucosidase resultinged from the genetic mutations may account for a significant number of Pomrope patients. […] We optimized this alpha-glucosidase assay in 1536-well plate format for identifying the novel small molecule inhibitors with the structures other than the sugar analogs in order to develop the new pharmacological chaperones. In particular, this assay is directed towards discovering compounds active in a more natural setting, tissue homogenate, that may have been missed by screens of the purified enzyme under more stringent conditions. This assay attempted to confirm hits from the primary screening.
NCGC Assay Protocol Summary:
This is a fluorogenic enzyme assay with 4-methylumbelliferyl-alpha-D-glucopyranoside as the substrate and human spleen homogenate containing alpha-glucosidase as the enzyme preparation. Upon hydrolysis of this fluorogenic substrate, the resulting product, 4-methylumbelliferone (which excites at 365 nm and emits at 440 nm) can be detected by a fluorescence plate reader. Data were normalized to the controls for basal activity (without enzyme) and 100% activity (with enzyme). The AC50 values were determined from concentration-response data modeled with the standard Hill equation.
Assay buffer: 50 mM citric acid (titrated with potassium phosphate to pH 5.0), 0.01% Tween-20 (pH 5.0 is an optimal condition for this enzyme assay)
1536-well assay protocol for the alpha-glucosidase from human spleen homogenate:
(1) Add 2 ul/well spleen homogenate (1 ug)
(2) Add 23 nL compounds in DMSO solution. The final titration was 0.5 nM to 58 uM.
(3) Add 2 ul of substrate (1 mM final)
(4) Incubate at 37 C for 40 min
(5) Add 2 ul stop solution (1M NaOH and 1M Glycine mixture, pH 10)
(6) Detect the assay plate in a ViewLux plate reader (PerkinElmer) with Ex=365 nm and Em=440nm.
Keywords: Alpha-glucosidase, Pompe Disease, pharmacological chaperone, chaperone therapy, high throughput screening, alpha-glucosidase inhibitor, MLSMR, MLSCN, NIH Roadmap, qHTS and NCGC
For CC(=O)[O][Hg][c]1ccccc1, the outcome was “inactive”. With COc1ccc(Cc2nccc3cc(OC)c(OC)cc23)cc1OC the outcome was “inactive”. O[C@@H]1[C@H](O)[C@H]2[C@@H](O)CCN2C[C@@H]1O was tested, and the outcome was “inactive”. CC(C)(C)c1cc(C=C(C#N)C#N)cc(C(C)(C)C)c1O was tested, and the outcome was “inactive”. In the case of CC(=O)Nc1ccc(OC(=O)c2ccccc2N)cc1, the outcome is reported as “inactive”. In the case of O[C@H]1[C@H](O)[C@@H](O)CN2CC[C@H](O)[C@H]12, the outcome is reported as “inactive”. CCOc1ccc2cc(C#N)c(=O)oc2c1 was tested, and the outcome was “inactive”. For C/C=C(/C)C(=O)O[C@H]1C(C)=C2C([C@@H]1OC(=O)CCCCCCC)[C@@](C)(OC(C)=O)C[C@@H](OC(=O)CCC)[C@@]1(O)[C@H]2OC(=O)[C@@]1(C)O (stereo not given in full), the outcome was “inactive”. For Cc1cc(/C=C2/C(=O)NC(=O)N(Cc3ccco3)C2=O)c(C)n1-c1ccc(C(=O)O)cc1, the outcome was “inactive”. With C/C(O)=C(/C#N)C(=O)Nc1cc(Br)ccc1Br the outcome was “inactive”. For CCCCC/C=C\C/C=C\C/C=C\C/C=C\CCCC(=O)NCCCC(=O)O, the outcome was “inactive”. For O=C(O)c1ccccc1-c1c2cc(Br)c(=O)cc-2oc2[c]([Hg])c(O)c(Br)cc12, the outcome was “inactive”. For Cc1cc(/C=C2\C(=O)NC(=O)N(c3ccc(F)cc3)C2=O)c(C)n1-c1ccc(C(=O)O)cc1, the outcome was “inactive”. In the case of Cc1cc(C(=O)CS(=O)(=O)c2ccc(F)cc2)cc(C)c1OC(=O)N(C)C, the outcome is reported as “inactive”. With OC[C@@H]1[C@@H](O)[C@H](O)[C@H]2[C@@H](O)CCN21 the outcome was “inactive”.
